The nature of this assay: probe aNOTCH2 binding on compound microarray – biochemical, small-molecule microarray, 635/667 nm fluorescence, primary screen (AID 1121).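 Note: score merges feature fluorescence read at 667 nm with its signal to noise.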 Particulars: higher = more signal.
Consider `COC(=O)C1=CC(CCCO)=CC(C2CC2)N(C)C=C1C(=O)OC` (stereo not given), for which the composite z-score was -0.0668.

With `CC(=O)c1ccc(C(O)C2C=CC3C(=O)N(c4ccccc4)C(=O)C3N2Nc2ccc(C#N)cc2)cc1` (stereo not given), the composite z-score was -0.0023.

With `COCCOC(=O)N1C(=O)[C@@]2(c3cc(C#CC4=CCCCC4)ccc31)[C@H](c1ccc(OCCO)cc1)N1[C@H](c3ccccc3)[C@H](c3ccccc3)OC(=O)[C@H]1[C@@H]2C(=O)NC[C@H](O)c1ccccc1`, the composite z-score came to 0.0629.

In turn, `CCCC[C@@H]1C[C@H]1[C@@H](NC(=O)Cc1ccccc1)c1ccc(-c2ccccc2)cc1` displayed a composite z-score of -0.0242.

In turn, `CCCCN1CC=CC23O[C@@H]4/C=C\CCC(C)OC(=O)C4[C@H]2C(=O)N(C(CO)C(C)C)[C@@H]3C1=O` (stereo not given in full) yielded a composite z-score of -0.12.

For `CO[C@H]1O[C@H](CO)[C@@H](OC(=O)Nc2ccccc2-c2ccccc2)[C@H](OC(=O)Nc2ccc3c(c2)OCO3)[C@H]1OC(=O)Nc1ccc2c(c1)OCO2`, the composite z-score was -0.103.

For the molecule `C=CCN1C(=O)[C@@]2(O[C@@H](CCn3cc([C@H](O)c4ccccc4)nn3)[C@H]([Si](C)(C)c3ccc(OC)cc3)[C@H]2C)c2cc(N3CCC3=O)ccc21`, the composite z-score was -0.189.

Consider `C=CCN1C(=O)[C@@]2(CCS(=O)(=O)c3ccccc3)N=C(c3ccc(OCCCO)cc3)O[C@H]2c2ccccc21`, for which the composite z-score was -0.0664.

As for `COC(=O)CCCCCCC(=O)Nc1ccc(NC(=O)CCCC[P+](c2ccccc2)(c2ccccc2)c2ccccc2)cc1`, the composite z-score was -0.134.

With `CC(CO)N1C(=O)[C@@H]2[C@H]3C(=O)OCC=C[C@H]3OC23C=CCN(C(C)(C)C)C(=O)[C@@H]13` (stereo not given in full), the composite z-score was -0.125.

With `[N-]=[N+]=Nc1ccccc1[C@@H]1OC(c2ccc(OCCCO)cc2)=N[C@]1(Cc1ccccc1)C(=O)NCC(O)CO` (stereo not given in full), the composite z-score is 0.178.

With `CC1CC/C=C\[C@H]2OC34C=CCN(c5ccc(Cl)cc5)C(=O)[C@H]3N(CCCCCO)C(=O)[C@]4(C)C2C(=O)O1` (stereo not given in full), the composite z-score was -0.117.

`C=CCC(OC(C)=O)[C@@H]1[C@@H](N(Cc2cccc3ccccc23)C(=O)c2cccc3ccccc23)c2cc(OCCCO)ccc2N1C(=O)c1ccc(-c2ccccc2)cc1` (stereo not given in full): the composite z-score was -0.143.

Molecule `CN1C(=O)C2C=CC(C(O)c3ccccn3)N(N(c3ccccc3)c3ccccc3)C2C1=O` (stereo not given) gave a composite z-score of -0.0166.

For the molecule `CC(C)(C)N1CC=CC23O[C@@H]4C=CCCOC(=O)C4[C@H]2C(=O)N(CCO)[C@@H]3C1=O` (stereo not given in full), the composite z-score turned out to be 0.226.

Take `Cc1ccc(S[C@]2(C(=O)NCCCN(C)C)CC(=O)N(C3CCCCC3)[C@@H]2c2ccc(CO)cc2)cc1`: the composite z-score is -0.0761.

In the case of `CCOc1cc(C(O)C2C=CC3C(=O)N(c4ccccc4)C(=O)C3N2Nc2ccc(C#N)cc2)ccc1O` (stereo not given), the composite z-score was -0.171.

Take `COCCOC(=O)N1C(=O)[C@@]2(c3cc(C#Cc4ccc(OC)cc4)ccc31)[C@H](C(=O)Nc1nc3ccccc3s1)[C@H]1C(=O)O[C@H](c3ccccc3)[C@H](c3ccccc3)N1[C@@H]2c1ccc(OCCO)cc1`: the composite z-score is -0.0539.

For the molecule `O=C1O[C@H](c2ccccc2)[C@H](c2ccccc2)N2[C@H]1[C@@H](C(=O)NC[C@H](O)c1ccccc1)[C@]1(C(=O)Nc3ccc(C#CCCO)cc31)[C@H]2c1ccc(OCCO)cc1`, the composite z-score was -0.0666.

As to `CCC(CC)C(O)C1C=CC2C(=O)N(c3ccccc3)C(=O)C2N1Nc1ccc(C(C)C)cc1` (stereo not given), the composite z-score is 0.197.

`C=CCC(OC(C)=O)[C@@H]1[C@@H](N(Cc2cccc3ccccc23)C(=O)Cc2ccc(OC)cc2)c2cc(OCCCO)ccc2N1C(=O)c1ccc2ccccc2n1` (stereo not given in full) displayed a composite z-score of -0.0515.

For `C=C(C)c1cc2c(c(CCCCCC)n1)[Si](C(C)C)(C(C)C)OC2`, the composite z-score was -0.146.

Molecule `COCCOC(=O)N1C(=O)[C@@]2(c3cc(C#CC4=CCCCC4)ccc31)[C@H](c1ccccc1OCCO)N1[C@H](c3ccccc3)[C@H](c3ccccc3)OC(=O)[C@H]1[C@@H]2C(=O)Nc1nc2ccccc2s1` came in with a composite z-score of -0.0047.

The molecule `O=C1NC(=O)C2C1C=CC(C(O)c1cccc3ccccc13)N2Nc1ccc(Cl)cc1Cl` (stereo not given) had a composite z-score of 0.0915.

In the case of `CN(C)C(=O)[C@@]1(Cc2ccccc2CN=[N+]=[N-])N=C(c2ccc(OCCCO)cc2)O[C@H]1c1ccccc1CN=[N+]=[N-]`, the composite z-score stood at 0.202.

(Values after PubChem BioAssay.)
